“And” between values parts separate entries of the source, which are not always exact repeats. Identical values can stand only once. This is part of a sample that, as a whole, favours compounds with a hit. Of some 79,000 tested, about 15% had one in any assay. Unmarked numbers belong to inactive results. The source made the active and inactive calls. Rule as the data show it: active = growth inhibition above about 70%; inactive = the rest.
Experiments:
[1] = NCI Yeast Anticancer Drug Screen. Data for the rad50 strain (AID 155);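 also: 0% = growth of vehicle-only cultures of the same strain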; conditions: S. cerevisiae rad50 strain growth inhibition; at 50.0 µM; stronger effect = higher value
Summary of the method: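 Inhibition values express reduced yeast growth in compound-treated cultures relative to vehicle-treated controls.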

[2] = NCI Yeast Anticancer Drug Screen. Data for the mec2-1 strain (AID 157); conditions: S. cerevisiae mec2-1 strain, at 50.0 µM, stronger effect = higher value
Summary of the method: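 Growth inhibition is read against vehicle-treated controls after compound exposure of the mec2-1 yeast strain, which is defective in DNA damage repair or cell cycle control.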

[3] = NCI Yeast Anticancer Drug Screen. Data for the sgs1 mgt1 strain (AID 161);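 also: 0% = growth of cultures given vehicle only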; conditions: S. cerevisiae sgs1 mgt1 strain, at 50.0 µM, stronger effect = higher value
Summary of the method: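 Yeast cells carrying a defined DNA-repair defect were exposed to test compounds. Growth inhibition was measured relative to vehicle-treated controls.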

[4] = NCI Yeast Anticancer Drug Screen. Data for the cln2 rad14 strain (AID 165);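 also: 0% = growth equal to vehicle treated cultures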; conditions: S. cerevisiae cln2 rad14 strain, at 50.0 µM, stronger effect = higher value
Summary of the method: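 Growth inhibition, relative to vehicle-treated controls, is the read-out. The test organism is a yeast strain with defined genetic alterations, cln2 rad14.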

[5] = NCI Yeast Anticancer Drug Screen. Data for the bub3 strain (AID 167); conditions: S. cerevisiae bub3 mutant strain, at 50.0 µM, stronger effect = higher value
Summary of the method: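 Steps: expose the mutant yeast strain to compound; grow alongside vehicle-treated cultures; measure growth; express inhibition against the vehicle cultures.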

[6] = NCI Yeast Anticancer Drug Screen. Data for the mlh1 rad18 strain (AID 175); conditions: S. cerevisiae mlh1 rad18 strain growth inhibition; at 50.0 µM; stronger effect = higher value
Summary of the method: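 Cells of a genetically altered yeast strain, deficient in DNA damage repair, were treated with compound. Their growth was then compared with that of vehicle-treated cultures to give inhibition.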

SMILES	growth inhibition [1]	growth inhibition [2]	growth inhibition [3]	growth inhibition [4]	growth inhibition [5]	growth inhibition [6]
C=CCc1c[nH]c(=S)[nH]c1=O.[Hg]	99.1% (active)	98.8% (active)	98.8% (active)	98.8% (active)	99% (active)	98.8% (active)
CCCCN=C=S	45.7%	-11.7%	21.8%	5.15%	-3.8%	19%
O=C1CC(c2cccc(Br)c2)n2cccc21 (centres undefined)	9.9%	-1.1%	9.95%	37.5%	13.8%	-5.7%
CCC1(CCNC(=O)CNC(C)=O)C(=O)NC(=O)NC1=O	3.3%	-6.45%	10.2%	-45.1%	10.9%	10.2%
N#CCc1ccccc1	8.5% and -45.5%	17.6% and 3.2%	-7.35% and -21.4%	13.7% and 5.6%	15.4% and -1.05%	4.85% and -6.65%
CN(C)CCNC(=O)c1cc(COC(=O)N(CCCl)CCCl)ccc1[N+](=O)[O-]	38.2%	36.9%	56.1%	28.1%	35.8%	56.8%
CCOS(=O)(=O)OCC	1.2%	-12.1%	4.25%	-0.45%	-10.8%	14.2%
CC(=O)NC(Cc1ccc(N(CCCl)CCCl)cc1)C(=O)NC(CC(C)C)C(=O)O (centres undefined)	2.85%	22.6%	-4.15%	5.75%	2.7%	21.7%
CC(C)CC(NC(=O)C(Cc1ccccc1)NC(=O)CNC(=O)CNC(=O)C(N)Cc1ccc(O)cc1)C(=O)O (centres undefined)	0.9%	2.85%	-8.25%	-7.5%	-0.75%	-11.2%
CNC(=O)O/N=C/c1cccc(/C=N/OC(=O)NC)c1	-0.1%	14.3%	3.35%	49.5%	28.8%	11.2%
CC1=CC(C)=Nc2ccc(C)cc2N1	-2.65%	-0.6%	-5.95%	-2.65%	-6%	22.2%
COc1cccc(C=C(C#N)C#N)c1	46.8%	23.8%	31.7%	26.4%	14.6%	33.4%
[Mn+3].[O-][Cl+3]([O-])([O-])O.[O-]c1ccccc1C=NCCN1CC1.[O-]c1ccccc1C=NCCN1CC1	95.5% (active)	98.7% (active)	93.5% (active)	87.1% (active)	98.8% (active)	84.2% (active)
CC[N+]1(CC)CC[N+](CC)(CC)CC1	22.9%	-49%	25.8%	-9.05%	-0.9%	16.4%
CC(C)(OOC(C)(C)c1ccccc1)c1ccccc1	-13.1%	-16%	4.6%	-40.9%	6.05%	-8.95%
CCOc1ccc(P2(=S)SP(=S)(c3ccc(OCC)cc3)S2)cc1 (centres undefined)	-11.3%	-20.9%	-13.2%	20%	17.1%	-13.8%
N#CC(c1ccccc1)N1CCCN(C(C#N)c2ccccc2)C1c1ccc(N(CCCl)CCCl)cc1 (centres undefined)	11.1%	-1.5%	2.25%	-17.3%	-0.9%	9.65%
CCC1=CC2CN3CCc4c([nH]c5ccccc45)C(C(=O)OC)(C2)C13 (centres undefined)	30.2% and -9.75%	-26.9% and -17.9%	-12.8% and -33.1%	-19.3% and -6.65%	-2.3% and -38.2%	-17.6% and -19.2%
C[CH2][Sn]([CH2]C)([CH2]CC(=O)OC)[CH2]CC(=O)OC	20.4%	18.4%	1%	-11%	-24.2%	-64.2%
O=[N+]([O-])c1c(F)cc(F)c([N+](=O)[O-])c1F	-29.5%	-6.15%	-11.6%	-28.2%	-4.75%	52.9%

SMILES	growth inhibition [1]	growth inhibition [2]	growth inhibition [3]	growth inhibition [4]	growth inhibition [5]	growth inhibition [6]
CC(C)C1CN1CC(O)Cn1ccnc1[N+](=O)[O-] (centres undefined)	-15.2%	-17.8%	-19.1%	0%	7.35%	-19.2%
CC12CC(=O)C3C(CCC4CC=CCC43C)C1CCC2=O (centres undefined)	22.1%	-12.5%	28.1%	5.8%	10%	24.5%
N/C(=N\N=C\c1ccccc1O)N[N+](=O)[O-]	-17.5%	-22.9%	-14.8%	-108%	-19.2%	-5.85%
c1ccc(N2CCNCC2)nc1	-6.4%	-4.3%	9.2%	6.9%	8.25%	0.15%
CNN	19.6%	-4.8%	34.1%	3.3%	-1.8%	40.1%
CCO[C@@H]1c2cc3c(cc2[C@@H](c2cc(OC)c(O)c(OC)c2)[C@H]2C(=O)OC[C@@H]21)OCO3	88.1% (active)	92.2% (active)	89% (active)	85.2% (active)	88.5% (active)	87.5% (active)
COc1ccc(C2=CC3=CCC4C(CCC5(C)C(O)CCC45)C3(C)CC2)s1 (centres undefined)	19.2%	11.7%	29.6%	-0.6%	-0.1%	26.1%
CC1=CC=NC(Cl)(Cl)N1	19.4%	-9.6%	-15.7%	13.6%	-1.35%	20.4%
C[CH2][Sn]([c]1ccccc1)[c]1ccccc1	33.1%	39.2%	40.3%	3.65%	35.5%	47.1%
CCCNP(=S)(NCCC)NCCC	1%	-10.4%	8.5%	-16.4%	0%	22%
C=C(C)CC1(CC)C(=O)NC(=S)NC1=O	-11.8% and -1.6%	-21.6% and -1.3%	0.35%	6%	-5.6%	-13.4% and 12.1%
ClCCN(CCCl)c1ccc(CCN2CCOCC2)cc1	46.2%	15.9%	19.5%	37.4%	-0.1%	9.3%
CC1=CC(=O)C=CC1=O	39.1%	52.3%	28.9%	12.4%	11.3%	55.4%
CC[As](CC)SC(CC[C@@H](C)C1CC[C@@]2(C)C3=C(CC[C@]12C)[C@@]1(C)CC[C@H](O)C(C)(C)[C@@H]1CC3)C(C)C (some centres undefined)	3.95%	17.6%	-8.15%	-21.1%	-1.55%	-25.6%
C=C1CCC2CC1C2(C)C (centres undefined) (tested in a mixture with another compound)	7.95%	-14.2%	-5.7%	-2.7%	5.85%	-23.9%
CCn1nnnc1N	3.35%	15.9%	11.1%	16.4%	17.8%	14%
CN(C)C1COC2Cc3ccccc3C1O2 (centres undefined)	-25.6% and -13.6%	-26.2% and -9.45%	-3.65% and 1.7%	-22.4% and 3.5%	-0.15% and -8.75%	-77.4% and -90.5%
CC1(C)OP(=O)(O)C=C1[Se]c1ccccc1	19.2%	11.2%	24.4%	4.95%	-3.2%	26.6%
CSCC(NP1(=O)SC(NN=C(C)C)=NC1(C)C)C(=O)O (centres undefined)	4.85%	-3.7%	-26.5%	20.3%	17.6%	-3.45%

From PubChem BioAssay (NCI)
